The text below walks through data of PubChem BioAssay (NCI).

Compounds without any hit were thinned out: in the full panel of roughly 83,000, 20% have a hit.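 Results are percent growth after 48 hours of single-concentration exposure. 100 means growth as in untreated cells, lower positive values show inhibition; negative values down to -100 show cell death.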 A number with no mark means an inactive call. Calls of active or inactive are those of the source. Rule for the calls: active = growth percent below 10; inactive = the rest.

Among the test systems are T-47D breast; BT-549 breast; MDA-MB-435 melanoma; SW-620 colon; MCF7 breast; HCT-116 colon; HCC-2998 colon; KM12 colon.
Experiment in all cases: NCI-60 one-dose screen, 48 h (100 = growth as untreated, 0 = no growth, -100 = all killed)
What all share (conditions): 10 µM unless noted

In the case of `ClCC(Cl)[C@@H]1CC2C=CC1C2` (stereo partly specified), the growth in the assay with T-47D breast was 98.8%; in the assay with BT-549 breast, 103%; with MDA-MB-435 melanoma, 96.9%; in the assay on SW-620 colon it was 105%; with MCF7 breast, 98.1%; in the assay on HCT-116 colon, 98.4%. The growth with HCC-2998 colon is 118%; in the assay on KM12 colon it was 115%.
Take `Cc1ccc(NC(=S)N2CCOCC2)cc1C`: the growth is 92.1% with T-47D breast; 102% in the assay on BT-549 breast; 83.2% in the assay with MDA-MB-435 melanoma; 109% in the assay with SW-620 colon; 104% with MCF7 breast; 89.5% with HCT-116 colon. Also, the growth with HCC-2998 colon was 109%; in the assay with KM12 colon, 101%.
Consider `CNc1ccccc1C(=O)N/N=C/C=C/c1ccccc1`, for which the growth in the assay on T-47D breast is 29.5%; in the assay on BT-549 breast, 47.3%; in the assay with MDA-MB-435 melanoma it was -43.1% (active); in the assay on SW-620 colon, 20.2%; in the assay with MCF7 breast it was 12.2%; in the assay on HCT-116 colon, 21.6%. For the same molecule, the results for the growth with HCC-2998 colon and in the assay on KM12 colon were 42.2% and 22.2%, respectively.
As for `O=S(Cc1ccccc1)/C(=C/NC(=S)Nc1cc(Cl)ccc1Cl)c1ccccc1` (stereo unspecified), the growth with T-47D breast is 104%; in the assay with BT-549 breast it was 96.5%; with MDA-MB-435 melanoma, 108%; in the assay with SW-620 colon it was 107%; in the assay on MCF7 breast, 96.9%; in the assay with HCT-116 colon, 109%. Further, the growth in the assay with HCC-2998 colon was 103%; in the assay on KM12 colon, 100%.
With `NNc1ncnc2nc[nH]c12`, the growth in the assay with T-47D breast is 62.2%; in the assay on BT-549 breast, 85%; with MDA-MB-435 melanoma it was 51.3%; with SW-620 colon, 41.6%; in the assay with MCF7 breast, 33%; with HCT-116 colon it was 24%. Besides, the growth was 78% with HCC-2998 colon and 46% in the assay with KM12 colon.
In the case of `O=[N+]([O-])c1c(O)c(CNCCCO)cc(CNCCCO)c1O`, the growth was 113% with T-47D breast; 119% with BT-549 breast; 111% with MDA-MB-435 melanoma; 96.3% in the assay on SW-620 colon; 112% in the assay with MCF7 breast; 97.4% with HCT-116 colon. Further, the values for the growth in the assay with HCC-2998 colon and in the assay on KM12 colon were 106% and 138%, respectively.
With `CC(=O)Nc1ccc(O)c(C)c1`, the growth in the assay on T-47D breast is 95.9%; with BT-549 breast, 112%; in the assay with MDA-MB-435 melanoma, 108%; with SW-620 colon it was 106%; with MCF7 breast, 99.9%; in the assay with HCT-116 colon, 99.1%. The growth in the assay with HCC-2998 colon and in the assay with KM12 colon was 106% in each case.
Turning to `O=C(O)Cc1ccc(Cl)cc1`, the growth was 117% in the assay with T-47D breast; 105% in the assay on BT-549 breast; 97.3% with MDA-MB-435 melanoma; 111% in the assay with SW-620 colon; 99.2% in the assay on MCF7 breast; 77.4% in the assay on HCT-116 colon. The figures for the growth in the assay with HCC-2998 colon and with KM12 colon were 108% and 113%, respectively.
For the molecule `CCOC(=O)C1(N)CCCCC1`, the growth with T-47D breast was 93.4%; in the assay with BT-549 breast it was 113%; in the assay on MDA-MB-435 melanoma it was 99.2%; in the assay with SW-620 colon, 103%; with MCF7 breast, 97.1%; with HCT-116 colon, 96%. In addition, the growth in the assay with KM12 colon is 107%.
For `O=C(O)c1cccc(-n2ncc(Cl)c(Cl)c2=O)c1`, the growth is 102% in the assay on T-47D breast; 105% with BT-549 breast; 93.2% in the assay with MDA-MB-435 melanoma; 113% with SW-620 colon; 74.8% with MCF7 breast; 105% in the assay with HCT-116 colon. Further, the growth in the assay with HCC-2998 colon was 108%; in the assay with KM12 colon it was 77.2%.
Consider `OCCOc1ccc(-c2cc(-c3ccccn3)nc(-c3ccccn3)c2)cc1`, for which the growth is 17.4% with T-47D breast; 15.9% in the assay with BT-549 breast; 22.5% in the assay with MDA-MB-435 melanoma; 2.05% (active) with SW-620 colon; 1.69% (active) in the assay with MCF7 breast; 6.4% (active) in the assay on HCT-116 colon. Besides, in the assay on KM12 colon, the growth was 8.52% (active).
On to `CC(C)c1ncc([N+](=O)[O-])n1C`, for which the growth in the assay on T-47D breast was 101%; with BT-549 breast it was 103%; in the assay with MDA-MB-435 melanoma it was 136%; in the assay with SW-620 colon it was 98%; in the assay with MCF7 breast, 97.2%; with HCT-116 colon, 107%. Moreover, the growth with KM12 colon was 111%.
In the case of `Nc1ncnc2c1ncn2C1OC(CO)C2OC21` (stereo unspecified), the growth in the assay on T-47D breast is 84.7%; with BT-549 breast it was 110%; in the assay with MDA-MB-435 melanoma, 111%; with SW-620 colon, 99.5%; in the assay on MCF7 breast it was 93.6%; in the assay on HCT-116 colon, 108%. Moreover, the values for the growth in the assay with HCC-2998 colon and in the assay with KM12 colon were 105% and 109%, respectively.
As to `Clc1cccc(Cl)c1CSc1nc2ccccc2n2cccc12`, the growth was 25.1% with T-47D breast; 98.7% in the assay on BT-549 breast; 66.8% in the assay on MDA-MB-435 melanoma; 97% with SW-620 colon; 17% in the assay with MCF7 breast; 86.9% in the assay with HCT-116 colon. In addition, the growth with KM12 colon was 84.4%.
On to `COC(=O)c1ccc([N+](=O)[O-])c(C)c1`, for which the growth is 102% in the assay on T-47D breast; 86.3% in the assay on BT-549 breast; 101% in the assay with MDA-MB-435 melanoma; 103% in the assay with SW-620 colon; 91% in the assay with MCF7 breast; 95.6% in the assay with HCT-116 colon. Moreover, the growth was 106% in the assay with HCC-2998 colon and 99.8% in the assay on KM12 colon.
Regarding `COc1cc2c(c(OC)c1OC)-c1ccc(SC)c(=O)cc1[C@@H](NC1OC(CO)C(O)C(O)C1O)CC2` (stereo partly specified), the growth with T-47D breast was 52.5%; in the assay with BT-549 breast, 14.9%; in the assay with MDA-MB-435 melanoma, -39.6% (active); in the assay on SW-620 colon it was 18.8%; in the assay on MCF7 breast it was 13.9%; with HCT-116 colon it was 9.89% (active). In the assay with KM12 colon, the growth was -3.89% (active).
For `CC1(c2ccccc2)CO1` (stereo unspecified), the growth was 109% in the assay on T-47D breast; 112% in the assay on BT-549 breast; 113% in the assay on MDA-MB-435 melanoma; 108% with SW-620 colon; 103% with MCF7 breast; 101% with HCT-116 colon. The growth in the assay on KM12 colon is 108%.
For `O=[n+]1ccn([O-])c2ccccc21`, the growth in the assay with T-47D breast is 92.4%; in the assay with BT-549 breast it was 92.5%; in the assay on MDA-MB-435 melanoma, 101%; with SW-620 colon, 93.9%; with MCF7 breast it was 95.8%; in the assay with HCT-116 colon it was 95.7%. Also, the growth in the assay on KM12 colon is 99%.
Regarding `CC(=O)c1cccc(O)c1`, the growth is 103% with T-47D breast; 113% in the assay on BT-549 breast; 107% in the assay with MDA-MB-435 melanoma; 101% with SW-620 colon; 94.3% in the assay with MCF7 breast; 99.9% with HCT-116 colon. Also, the growth in the assay with KM12 colon was 103%.
As to `O=C(c1ccccc1)c1ccc(-c2ccc(O)cc2)cc1`, the growth in the assay on T-47D breast is 50.6%; in the assay with BT-549 breast, 52.3%; in the assay on MDA-MB-435 melanoma it was 9.71% (active); with SW-620 colon, 45.4%; with MCF7 breast, 23.3%; in the assay on HCT-116 colon it was 59.4%. Also, in the assay with KM12 colon, the growth is 35.2%.
With `Nc1c(Br)cc(O)c2c1C(=O)c1ccccc1C2=O`, the growth in the assay with T-47D breast was 93.7%; in the assay with BT-549 breast, 94.5%; in the assay on MDA-MB-435 melanoma it was 98%; in the assay with SW-620 colon it was 61.7%; in the assay with MCF7 breast, 83.8%; in the assay on HCT-116 colon, 69.8%. Also, the growth in the assay on KM12 colon is 24.7%.
Take `COC1OC(CO)C(OC)C(O)C1O` (stereo unspecified): the growth in the assay on T-47D breast is 112%; with BT-549 breast, 104%; in the assay on MDA-MB-435 melanoma, 109%; with SW-620 colon it was 93.6%; in the assay with MCF7 breast it was 98.9%; with HCT-116 colon it was 106%. In addition, the growth in the assay on KM12 colon was 99.6%.
Consider `Cn1c(=O)c2nc3c(=O)n(C)c(=O)n(C)c3nc2n(C)c1=O`, for which the growth is 91.1% in the assay with T-47D breast; 100% with BT-549 breast; 112% in the assay on MDA-MB-435 melanoma; 99.8% with SW-620 colon; 93.8% with MCF7 breast; 92.1% in the assay with HCT-116 colon. Further, in the assay on KM12 colon, the growth is 109%.
Regarding `C#CC(O)c1ccccc1` (stereo unspecified), the growth in the assay on T-47D breast is 99.9%; in the assay on BT-549 breast, 106%; in the assay with MDA-MB-435 melanoma, 108%; with SW-620 colon it was 102%; with MCF7 breast it was 99.1%; in the assay with HCT-116 colon it was 102%. The growth in the assay on KM12 colon is 107%.
For the molecule `NC(=O)OCCO`, the growth in the assay with T-47D breast was 94.4%; in the assay with BT-549 breast it was 94.9%; in the assay with MDA-MB-435 melanoma it was 111%; in the assay on SW-620 colon, 106%; in the assay on MCF7 breast, 92.9%; in the assay with HCT-116 colon it was 90.6%. Also, the growth in the assay with KM12 colon is 98.7%.
